Screens (PubChem)
This is a sample that favours compounds with a hit; in the whole collection about 2.1% have one here.
EP2 mod – EP2 receptor (human) modulation; AID 940; induction, % at 25 µM; 260,000 tested, 0.83% active; P43116; EP2-expressing cells, cAMP HTRF FRET, PGE2 co-stimulation;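 active means compounds whose cAMP rise, as percent of the full-agonist control response, exceeds 60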;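 further: rat C6 glioma line stably carrying human EP2 under a CMV promoter; the protocol text gives 20 µM as final concentration; 100% = response of wells given 1 µM PGE2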
Target sequence (P43116 whole entry, looked up): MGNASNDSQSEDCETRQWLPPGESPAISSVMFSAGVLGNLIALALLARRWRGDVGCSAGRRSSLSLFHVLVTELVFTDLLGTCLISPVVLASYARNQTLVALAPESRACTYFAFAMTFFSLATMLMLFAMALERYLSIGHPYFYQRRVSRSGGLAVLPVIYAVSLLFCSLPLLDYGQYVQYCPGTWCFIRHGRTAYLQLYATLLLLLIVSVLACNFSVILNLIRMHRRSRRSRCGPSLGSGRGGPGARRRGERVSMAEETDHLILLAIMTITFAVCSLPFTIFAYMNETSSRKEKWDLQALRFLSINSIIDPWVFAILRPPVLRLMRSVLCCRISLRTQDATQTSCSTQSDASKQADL
HMGR II inh – E. faecalis class II HMG-CoA reductase inhibition; purified E. faecalis HMGR, NADPH absorbance 340 nm kinetic; AID 1066; inhibition, % at 10 µM; 190,000 tested, 0.41% active;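 active means inhibition above a set limit, the median over all tested compounds plus 3 SD, cut at about 9.5% in these data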;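 further: enzyme runs in reverse so mevalonate oxidation gives rising NADPH absorbance; 0% = complete reaction with DMSO and 100% = background rate lacking mevalonate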
GSH fluor – compound fluoresces at 488/530 nm on GSH beads; GSH beads flow cytometry, compound fluorescence 488/530 nm; active compounds read high; fluorescence (KMESF) at 10 µM; 190,000 tested, 0.25% active; in the data active means fluorescence above about 89;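 further: glutathione beads carrying GST-tagged Bcl family fusion proteins plus one bare bead set; values are compound well signal with DMSO vehicle wells as background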
EP2 antag – inhibitors of human EP2 prostaglandin E2 receptor; inhibition, % at 25 µM; 260,000 tested, 0.52% active; C6 glioma cells expressing human EP2, cAMP TR-FRET; cells stimulated with saturating PGE2;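 active means percent inhibition above 40 after rounding to a whole number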;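 further: rat C6 glioma host cells with rolipram phosphodiesterase inhibitor present; the protocol text gives 20 µM as final concentration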
Avidin fluor – compound fluoresces at 488/530 nm on avidin beads | fluorescence (KMESF) at 10 µM | compound fluorescence 488/530 nm, flow cytometry; active compounds read high | 220,000 tested, 0.38% active | AID 1775; in the data active means fluorescence above about 47
EP2 confirm – EP2 receptor cAMP induction, counter-screens negative; shares compounds with EP2 mod; C6 glioma EP2 cells, cAMP HTRF induction; plus low (about EC15) PGE2 agonist; calls only at 20 µM (by protocol); 1,300 tested, 47% active; AID 1080;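 active means cAMP induction above 50% in the main assay while under 30% in all four parallel counter assays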;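 further: rat C6 glioma cells stably expressing human EP2 receptor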
Numbers without * were called inactive; i = inactive; x = not tested or not shown; + = active, no number.

SMILES | EP2 mod | HMGR II inh | GSH fluor | EP2 antag | Avidin fluor | EP2 confirm
C=CCOc1ccccc1CNc1ccccc1C | 81* | -3 | 10 | 7 | 6 | +
O=S(=O)(c1ccc(F)c(Cl)c1)N1CCCC1 | 68* | -9 | 54 | 7 | 6 | i
COc1cc(-c2nc(-c3cccc(C(F)(F)F)c3)no2)cc(OC)c1OC | 72* | -1 | 42 | 7 | 7 | +
Cc1ccccc1NC(=S)N(Cc1ccco1)C(C)c1cccs1 (stereo unspecified) | 51 | -2 | 24 | 5 | 10 | i
S=C1NCCc2ccc(Cl)cc2C1c1ccccc1 (stereo unspecified) | 75* | 17* | 14 | 7 | 5 | +
CC(=O)O[C@@H]1CC[C@@]2(C)C(C[C@@H](OC(C)=O)[C@@]3(C)C4=CC(=O)O[C@@H](c5ccoc5)[C@]4(C)CCC23)C1(C)C (stereo partly specified) | 2 | x | x | 13 | x | x
CCc1cc2cc(OC)c(OC)cc2nc1SCC(=O)Nc1nc2c(s1)CCCC2 | 17 | x | x | 11 | x | x
CCSc1nc2ccccc2n1Cc1ccccc1F | 72* | -8 | 22 | 10 | 21 | +
CCC(c1nnnn1C1CCCCC1)N(Cc1cc2cc3c(cc2[nH]c1=O)OCO3)C1CCCCC1 (stereo unspecified) | -21 | x | x | 8 | x | x
Cc1cc(C)n(-c2nc(NCCO)c3c4c(sc3n2)CCCC4)n1 | -56 | 3 | 14 | 21 | 16 | x
CCOC(=O)c1sc(NC(=O)C(CC)OC(=O)c2c3c(nc4ccccc24)CCC3)nc1C (stereo unspecified) | -58 | x | x | 18 | x | x
Cc1cccc2cc(CN(CCN3CCCC3)C(=O)Nc3ccccc3)c(=O)[nH]c12 | -42 | x | x | 5 | x | x
O=C(CSc1nnc(COc2ccccc2)n1-c1ccccc1)c1ccccc1 | 50 | -1 | 31 | 10 | 12 | i
CN1CCCN(C(=O)Cc2c(Cl)cccc2Cl)c2nc3ccccc3nc21 | 70* | -4 | 14 | 9 | 15 | +
O=S(=O)(Nc1ccccc1N1CCCCC1)c1ccc(Cl)s1 | 69* | -2 | 24 | 6 | 22 | i
C[n+]1cn(CC(O)COc2ccc(F)cc2)c2ccccc21 (stereo unspecified) | 3 | x | x | 7 | x | x
CCCCOc1ccccc1C1C(C(=O)OC)=C(C)N(C)C(C)=C1C(=O)OC | 94* | 4 | 65 | 13 | 6 | +
COc1cccc(/C=N/NC(=O)c2ccc(COc3ccc(Cl)cc3Cl)o2)c1 | -35 | -7 | 22 | 18 | 12 | x
C=CCn1c(SCC(=O)Nc2cc3oc4ccccc4c3cc2OC)nnc1-c1cnccn1 | -11 | 0 | 17 | 3 | 28 | x
Fc1ccc(Sc2nc(-c3ccccc3)nnc2C(F)(F)F)cc1 | 65* | -1 | 32 | 9 | 13 | i
Cc1ccc2nc(SCC(=O)NCc3ccco3)c(C)cc2c1 | 69* | -5 | 13 | 7 | 10 | +
Cc1cc(C(C)(C)C)nc2[nH]n(-c3ccccc3)c(=O)c12 | -14 | -4 | 35 | 2 | 15 | x
COCCNC(=O)CN(C(=O)CCC(=O)Nc1nccs1)c1ccccc1F | -16 | x | x | 9 | x | x
c1ccc2c(c1)nc1n(CCN3CCCCC3)cnn21 | -8 | x | x | 10 | x | x
Cc1cccc(NC(=O)CSc2ncnc3c2oc2ccccc23)c1 | 71* | -6 | 24 | 15 | 5 | i
SMILES | EP2 mod | HMGR II inh | GSH fluor | EP2 antag | Avidin fluor | EP2 confirm
Cc1c(F)cccc1NC(=O)CCCCCC1NC(=O)NC1C (stereo unspecified) | 77* | -4 | 20 | 9 | 9 | i
Fc1cccc(CSc2ncnc3c2oc2ccccc23)c1 | 80* | -4 | 29 | 15 | 10 | i
O=C(Nc1ccccc1N1CCCCC1)c1cnccn1 | 66* | 1 | 13 | 5 | 9 | +
COc1ccc(C(=O)Nc2ccccc2N2CCCCC2)cc1[N+](=O)[O-] | 52 | -4 | 9 | 5 | 4 | +
Cc1cc(C)c(NC(=O)CSc2nc(COc3ccccc3)nc3ccccc23)c(C)c1 | 40 | -4 | 11 | 39 | 21 | x
CC1CCc2cc(F)cc3c(O)c(C(=O)NCc4ccco4)c(=O)n1c23 (stereo unspecified) | 69* | 5 | 19 | x | 9 | i
Cc1cccc(OC(=O)c2sc(Cl)nc2C)c1 | 68* | 1 | 10 | 13 | 6 | i
O=c1[nH]c(N2CCOCC2)nc2c1CCN(Cc1cccs1)C2 | -11 | x | x | x | x | x
CCOc1ccccc1N(CC(=O)NCc1ccc2c(c1)OCO2)S(C)(=O)=O | -6 | x | x | 5 | x | x
O=C(O)C1=CC(=C(c2ccc(O)c(C(=O)O)c2)c2ccc(O)c(C(=O)O)c2)C=CC1=O | 26 | x | x | 11 | x | x
CC1=C(C(=O)OCC2CCCO2)C(c2coc3ccccc3c2=O)C2=C(CC(C)(C)CC2=O)N1 (stereo unspecified) | -18 | -4 | 14 | 5 | 9 | x
Cc1ccc2oc(=O)n(Cc3ccccc3OC(C)C)c2c1 | 67* | 0 | 47 | 13 | 2 | +
CSc1nc(Cc2ccc(Cl)cc2)nc2ccccc12 | 57 | -6 | 27 | 3 | 7 | x
COC(=O)c1ccccc1NC(=O)c1cnn2c(C(F)F)cc(C3CC3)nc12 | 76* | -3 | 45 | 13 | 4 | i
Cc1ccc(OCC(=O)Nc2sc3c(c2C(N)=O)CCC3)cc1 | -7 | x | x | 20 | x | x
CCN(CC)C(=O)c1nn(-c2ccccc2)c2c1C1CCC2(C)C1(C)C (stereo unspecified) | 72* | -4 | 12 | 7 | 10 | i
COc1ccc(NC(=O)CSc2nc3ccccc3cc2Cc2ccccc2)cc1 | 57 | -2 | 55 | 7 | 9 | x
O=C1NC2(C=Cc3ccccc3O2)Oc2ccccc21 (stereo unspecified) | 25 | x | x | 12 | x | x
O=C(c1cccnc1)C1CCN(C(=O)CCCc2c[nH]c3ccccc23)CC1 | -93 | x | x | 7 | x | x
N#Cc1sc2nc(C3CC3)cc(-c3ccccc3)c2c1N | 83* | 3 | 15 | 10 | 23 | +
CCOC(=O)c1cc(CC)sc1NC(=O)c1cc(OC)c(OC)c(OC)c1 | 68* | -6 | 50 | 10 | 9 | +
O=C(Nc1ccccc1Oc1ccccc1)c1ccccc1F | 68* | 3 | 8 | 5 | 13 | i
CCOc1ccc(-c2cc(C(=O)NC3CCCN(C)C3)[nH]n2)cc1 (stereo unspecified) | -48 | x | x | 5 | x | x
CCCCN1C=C(C(=O)OC)C(c2ccccc2Cl)C(C(=O)OC)=C1 | 69* | 2 | 18 | 1 | 8 | +
CCNC(=S)NNC(=O)c1cc(-c2cccc(C)c2)nc2ccccc12 | -8 | 6 | 56 | 8 | 9 | x
